Several values for one entry are separate records, joined by “and”; a condition that tells them apart may be missing. Identical values can stand only once. This is part of a sample that, as a whole, favours compounds with a hit. Of some 83,000 tested, about 20% had one in any assay.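 Method: cells in 96-well plates; compound added at one concentration; 48 h incubation; percent growth measured; values under 10 scored active.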 Activity calls are given as the source filed them.
The compounds below were run on UACC-257 melanoma (assay: NCI-60 one-dose screen, 48 h (100 = growth as untreated, 0 = no growth, -100 = all killed)). Conditions: 10 µM unless noted.

| Structure (SMILES) | growth |
| --- | --- |
| N#C/C(=C/c1ccc([N+](=O)[O-])cc1)c1nnc(NC(=O)c2ccc(-n3c(=O)[nH]c4ccccc4c3=O)cc2)s1 | 105% (inactive) |
| O=C(CSc1nnc(-c2ccc(-c3nc4ccc(Cl)cc4[nH]3)cc2)o1)Nc1ccccc1 | 47.7% (inactive) |
| Cc1cccc(NCC(=O)N2CCN(c3ncnc4c3cnn4-c3ccccc3)CC2)c1 | 66.9% (inactive) |
| O=C(N/N=C/c1ccc(Br)o1)c1[nH]c2ccc(Br)cc2c1-c1ccccc1 | 26.2% (inactive) |
| CCCCCCCCc1ccc(C(=O)Nc2ccc(C)c(OP(=O)(O)O)c2)cc1 | 102% (inactive) |
| Cn1cc(-c2cc3nc(-c4cn(C)c5ncc(Br)cc45)cc(N)n3n2)c2cc(F)ccc21 | 24.4% (inactive) |
| O=C1Nc2ccccc2/C1=C/C(=O)c1cc2ccccc2oc1=O | 104% (inactive) |
| c1n[nH]cc1-c1nc2ccc3cn[nH]c3c2c2c1CCCC2 | 100% (inactive) |
| CN1C(=O)C(O)(CC(=O)c2cc3ccccc3oc2=O)c2ccccc21 (stereo not given) | 109% (inactive) |
| O=C(CCl)Nc1ccc(C(=O)/C=C/c2cc3ccccc3nc2Cl)cc1 | 24.4% (inactive) and 58.7% (inactive) |
| Cc1cc(C2(c3cc(C)c(OCC(O)CNc4c(C)n(C)n(-c5ccccc5)c4=O)cc3C(C)C)OC(=O)c3ccccc32)c(C(C)C)cc1OCC(O)CNc1c(C)n(C)n(-c2ccccc2)c1=O (stereo not given) | 27.5% (inactive) |
| Cn1cc(-c2cc(N)n3nc(-c4c[nH]c5ccccc45)cc3n2)c2cc(Br)ccc21 | -79.8% (active) |
| CCC(=O)c1c2c(c3ccc4c5ccccc5ccc4n13)C(=O)c1ccccc1C2=O | 71.6% (inactive) |
| CS(=O)(=O)Nc1cc(-c2ccc3ncnc(Nc4ccc(OCc5cccnc5)c(Cl)c4)c3c2)cnc1Cl | 1.79% (active) |
| Cn1cc(-c2cc(N)n3nc(-c4c[nH]c5ccccc45)cc3n2)c2cc(Cl)ccc21 | -84.3% (active) |
| COc1ccc(N=Nc2c(N)nn3c(N)c(C#N)c(-c4ccc(C)cc4)nc23)cc1 | 92.7% (inactive) |
| COc1ccc(C(=O)/C=C/c2ccc3c(c2)OCCO3)cc1S(N)(=O)=O | 77.9% (inactive) |
| CCCCC[C@@H]1C/C=C(\C)[C@@H](O)C(C)(C)C(=O)[C@@H](C)/C=C(\C)[C@@H]2C[C@H](O)C[C@](O)(CC(=O)O1)O2 | 1.3% (active) |
| CC(C)(C)c1ccc(OCc2nc3ccccc3n2-c2cccc(N)c2)cc1 | 73.8% (inactive) and 111% (inactive) |
| O=C1/C(=C/c2cnc(-c3ccccc3)s2)SC(=S)N1Cc1ccc2c(c1)OCO2 | 108% (inactive) |
| COc1ccc(NC2=C(I)C(=O)C(C)=C(C)C2=O)cc1 | -14.2% (active) |
| COc1ccc(-c2nnc3c(/C=C/c4ccc(Br)cc4)nc4ccccc4n23)cc1 | 70.9% (inactive) |
| C[C@H]1[C@@H](CC(=O)N[C@@H](Cc2coc3ccccc23)B(O)O)O[C@@H]2OC3(C)CC[C@H]4[C@H](C)CC[C@@H]1[C@@]24O3 | -45.3% (active) |
| O=C(NNC(=S)NC(=O)c1ccccc1)c1ccc(OCc2nc3ccc(Cl)cc3[nH]2)cc1 | -24.8% (active) |
| CC1=C(C)C(=O)C(NCCN2CCOCC2)=C(Br)C1=O | -13.3% (active) |
| N#Cc1ccc(C(=O)NNC(=O)CSc2nc3sc4c(c3c(=O)n2-c2ccc(Cl)cc2)CCCC4)cc1 | 91.4% (inactive) |
| CCCCCCCOc1ccc(S(=O)(=O)Nc2ccc(C)c(F)c2C(=O)O)cc1 | 102% (inactive) |

Each compound was assayed on M14 melanoma in the same assay as above. Conditions: 10 µM unless noted.

| Structure (SMILES) | growth |
| --- | --- |
| O=C(CSc1nc2ccccc2c(=O)[nH]1)Nc1ccccc1C(=O)O | 105% (inactive) |
| Cn1cc(-c2cc(N)n3nc(-c4c[nH]c5ccccc45)cc3n2)c2ccccc21 | -81.5% (active) |
| Cc1cccc(/C=C/c2ccc(NC(=S)NCCCCN(C)C)cc2)c1 | -64.4% (active) |
| Cc1ccc(N=Nc2c(N)nn3c(-c4cc5ccccc5oc4=O)ccnc23)cc1 | 46.6% (inactive) |
| O=C(Nc1nc2ccccc2s1)Nc1ccccc1Cl | 93.7% (inactive) |
| COc1ccc(NC(=O)CSc2nnc(-c3ccc(-c4nc5ccc(Cl)cc5[nH]4)cc3)o2)cc1 | 13.5% (inactive) |
| O=C1Nc2cc(-c3ccc(NS(=O)(=O)c4ccc(C(F)(F)F)cc4)cc3)ccc2/C1=C/c1ccc[nH]1 | 55.3% (inactive) |
| COc1ccc(Nc2nnc(-c3c[nH]c4ccccc34)o2)cc1 | 97.7% (inactive) |
| Cn1cc(-c2cc(N)n3nc(-c4c[nH]c5ccc(F)cc45)cc3n2)c2cccnc21 | -89.5% (active) |
| O=C(NN1C(=O)/C(=C/C=C/c2ccc([N+](=O)[O-])o2)SC1=S)c1ccc([N+](=O)[O-])cc1 | -82.5% (active) |
| CN1C(=O)/C(=C/c2ccco2)S/C1=N/c1nccs1 | 117% (inactive) |
| N#C/C(=C/c1ccc([N+](=O)[O-])cc1)c1nnc(NC(=O)c2ccc(-n3c(=O)[nH]c4ccccc4c3=O)cc2)s1 | 120% (inactive) |
| O=C(CSc1nnc(-c2ccc(-c3nc4ccc(Cl)cc4[nH]3)cc2)o1)Nc1ccccc1 | 4.09% (active) |
| Cc1cccc(NCC(=O)N2CCN(c3ncnc4c3cnn4-c3ccccc3)CC2)c1 | 62.2% (inactive) |
| O=C(N/N=C/c1ccc(Br)o1)c1[nH]c2ccc(Br)cc2c1-c1ccccc1 | 6.88% (active) |
| CCCCCCCCc1ccc(C(=O)Nc2ccc(C)c(OP(=O)(O)O)c2)cc1 | 106% (inactive) |
| Cn1cc(-c2cc3nc(-c4cn(C)c5ncc(Br)cc45)cc(N)n3n2)c2cc(F)ccc21 | 7.16% (active) |
| O=C1Nc2ccccc2/C1=C/C(=O)c1cc2ccccc2oc1=O | 101% (inactive) |
| c1n[nH]cc1-c1nc2ccc3cn[nH]c3c2c2c1CCCC2 | 93.2% (inactive) |

| Structure (SMILES) | growth |
| --- | --- |
| CN1C(=O)C(O)(CC(=O)c2cc3ccccc3oc2=O)c2ccccc21 (stereo not given) | 94.2% (inactive) |
| O=C(CCl)Nc1ccc(C(=O)/C=C/c2cc3ccccc3nc2Cl)cc1 | -62.3% (active) and 42.9% (inactive) |
| Cc1cc(C2(c3cc(C)c(OCC(O)CNc4c(C)n(C)n(-c5ccccc5)c4=O)cc3C(C)C)OC(=O)c3ccccc32)c(C(C)C)cc1OCC(O)CNc1c(C)n(C)n(-c2ccccc2)c1=O (stereo not given) | 29.2% (inactive) |
| Cn1cc(-c2cc(N)n3nc(-c4c[nH]c5ccccc45)cc3n2)c2cc(Br)ccc21 | -65.7% (active) |
| CCC(=O)c1c2c(c3ccc4c5ccccc5ccc4n13)C(=O)c1ccccc1C2=O | 24.6% (inactive) |
| CS(=O)(=O)Nc1cc(-c2ccc3ncnc(Nc4ccc(OCc5cccnc5)c(Cl)c4)c3c2)cnc1Cl | 2.98% (active) |
| Cn1cc(-c2cc(N)n3nc(-c4c[nH]c5ccccc45)cc3n2)c2cc(Cl)ccc21 | -75.5% (active) |
| COc1ccc(N=Nc2c(N)nn3c(N)c(C#N)c(-c4ccc(C)cc4)nc23)cc1 | 61.6% (inactive) |
| COc1ccc(C(=O)/C=C/c2ccc3c(c2)OCCO3)cc1S(N)(=O)=O | 89.7% (inactive) |
| CCCCC[C@@H]1C/C=C(\C)[C@@H](O)C(C)(C)C(=O)[C@@H](C)/C=C(\C)[C@@H]2C[C@H](O)C[C@](O)(CC(=O)O1)O2 | 49.6% (inactive) |
| CC(C)(C)c1ccc(OCc2nc3ccccc3n2-c2cccc(N)c2)cc1 | 99.8% (inactive) and 103% (inactive) |
| O=C1/C(=C/c2cnc(-c3ccccc3)s2)SC(=S)N1Cc1ccc2c(c1)OCO2 | 107% (inactive) |
| COc1ccc(NC2=C(I)C(=O)C(C)=C(C)C2=O)cc1 | 96.1% (inactive) |
| COc1ccc(-c2nnc3c(/C=C/c4ccc(Br)cc4)nc4ccccc4n23)cc1 | -19.8% (active) |
| C[C@H]1[C@@H](CC(=O)N[C@@H](Cc2coc3ccccc23)B(O)O)O[C@@H]2OC3(C)CC[C@H]4[C@H](C)CC[C@@H]1[C@@]24O3 | -33.7% (active) |
| O=C(NNC(=S)NC(=O)c1ccccc1)c1ccc(OCc2nc3ccc(Cl)cc3[nH]2)cc1 | -54.5% (active) |
| CC1=C(C)C(=O)C(NCCN2CCOCC2)=C(Br)C1=O | 37.3% (inactive) |
| N#Cc1ccc(C(=O)NNC(=O)CSc2nc3sc4c(c3c(=O)n2-c2ccc(Cl)cc2)CCCC4)cc1 | 44.7% (inactive) |
| CCCCCCCOc1ccc(S(=O)(=O)Nc2ccc(C)c(F)c2C(=O)O)cc1 | 96.4% (inactive) |

Source: PubChem BioAssay (NCI)
